Experimental findings from PubChem BioAssay (NCATS) are described below.

Values without a mark were called inactive. Results filed as inconclusive are left out. Calls of active or inactive are those of the source. Unless noted, calls follow the shape of the dose curve; as a rule, active = well fitted curve in the direction sought with a large enough effect; inconclusive = small, poorly fitted or top-dose-only effect, or another doubt; inactive = no such curve, though single readings can be large; an effect the other way counts as inactive or inconclusive.

The target of assay [1] is Cytochrome P450 3A4 (Homo sapiens) (UniProt P08684). Nature of the assay: qHTS Assay for Inhibitors and Substrates of Cytochrome P450 3A4 (AID 884). Also: potency is read from the fitted curve at half-maximal effect; nearly all actives have a fitted effect of over 50% in size. An outline of the steps:
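Luminescent readout of luciferin produced by CYP3A4 (20 nM) dealkylation of Luciferin-PPXE, 25 uM (its KM). NADPH-driven reaction ran 60 min at RT after 10 min compound preincubation; data scaled to 57 uM ketoconazole as 100% inhibition.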
(In general: qHTS replaces the single test concentration by a dilution series.)

Assay [2] shares this target. In words: qHTS Assay for Activators of Cytochrome P450 3A4 (AID 885). Also: nearly all actives have a fitted effect of over 65% in size. Summed up:
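Human CYP3A4 dealkylates Luciferin-PPXE to luciferin, which luciferase detection converts to light. Substrate was at its KM (25uM), buffer 200mM KPO4, reaction 60 min at RT.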

Assay [3] concerns the target Rap guanine nucleotide exchange factor 3 (Homo sapiens) (UniProt O95398). In words: Confirmatory qHTS for antagonist of cAMP-regulated guanine nucleotide exchange factor 3 (EPAC1) (AID 1645880). Also: nearly all actives have a fitted effect of over 55% in size. Also: potency is read from the fitted curve at half-maximal effect.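 As to activity, negative = inhibition: plate controls were DMSO only for no effect and full effect of the ATA control for full effect.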 The following applies: EPAC1 Rap1B-BODIPY-GDP exchange, fluorescence; activity, negative = inhibition: at 115 µM (top of the series). An outline of the steps:
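Released BODIPY-GDP fluoresces less than Rap1-bound BODIPY-GDP; the signal is followed at 480/540 nm at 5-min intervals over 30 min, after 5 min at room temperature. Reactions contain 100 nM EPAC1, 250 nM RAP1B-BODIPY-GDP and 50 uM GDP; results are normalized to ATA and DMSO.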

In assay [4] the target is Rap guanine nucleotide exchange factor 4 (Homo sapiens) (UniProt Q8WZA2). In words: Confirmatory qHTS for antagonist of cAMP-regulated guanine nucleotide exchange factor 4 (EPAC2) (AID 1645885). Also: nearly all actives have a fitted effect of over 25% in size. Also: potency is read from the fitted curve at half-maximal effect. As to activity change, negative = inhibition: % is scaled to controls: 0 for no effect and ±100 for the full control effect.
Assay [5] addresses Rap guanine nucleotide exchange factor 3 (Homo sapiens) (UniProt O95398). Nature of the assay: Counterscreen qHTS for antagonist of cAMP-regulated guanine nucleotide exchange factor 3 (EPAC1) (AID 1645888). Also: potency is read from the fitted curve at half-maximal effect. As to activity change, negative = inhibition: % of control where 0% means no effect. An outline of the steps: (§1)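 Rap1B–BODIPY-GDP (250 nM) with 50 uM GDP; compounds pin-transferred to 9.74 nM–152 uM final (activator) or from 7.32 nM upwards (inhibitor). Fluorescence Ex/Em 480/540 nm read at 5 and 30 min, then after adding cAMP or buffer, at room temperature.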

For assay [6] the target is unchanged. In words: Counterscreen qHTS for agonist of cAMP-regulated guanine nucleotide exchange factor 3 (EPAC1) (AID 1645889). Also: nearly all actives have a fitted effect of over 40% in size. Also: potency is read from the fitted curve at half-maximal effect. As to activation: % of control where 0% means no effect. Summed up:
as §1

In assay [7] the target is Tumor susceptibility gene 101 protein (Homo sapiens) (UniProt Q99816). In words: qHTS Assay for Iinhibitors of HIV-1 Budding by Blocking the Interaction of PTAP/TSG101: Hit Validation (AID 651600). Also: potency is read from the fitted curve at half-maximal effect; nearly all actives have a fitted effect of over 70% in size. An outline of the steps:
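Fluorescence polarization binding assay: Tsg101 binding domain (10 uM final) pre-dispensed with compounds, then FITC-labeled PTAP-motif peptide (50 nM final) added; 20 min at r.t. in HEPES pH 7.5 buffer with NaCl, Tween 20, EDTA, TCEP.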

A short description of assay [8]: AP1 Signaling Pathway (AID 357; active = well fitted curve in either direction with a large enough effect, not every such curve was filed as active;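 also: ME-180 reporter cells stimulated with EGF at its EC50 level; % is scaled to controls: 0 for no effect and ±100 for the full control effect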). The following applies: ME-180 (cervical carcinoma) AP-1-bla reporter, EGF-induced, beta-lactamase ratio, 5 h; at 7.69 µM (top of the series) unless noted. Summed up:
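Cells are seeded overnight, exposed to compound titrations and an EC50 level of EGF for 5 hours at 37 °C, then loaded with CCF4 dye for 2.5 hours. Beta-lactamase activity under the AP-1 element is read as a blue/green ratio.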

The target of assay [9] is Cytochrome P450 1A2 (Homo sapiens) (UniProt P05177). In words: p450-cyp1a2 (AID 410; calls by dose curve; also: potency is read from the fitted curve at half-maximal effect). Summed up: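 Read-out is luminescence from luciferin produced by CYP1A2 demethylation of Luciferin-ME (100uM, at Km). Detection reagent stopped the 60 min NADPH-dependent reaction; signals were normalized to 57 uM furafylline.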
Assay [10] in a line: NFAT Signaling Pathway (AID 444; active = well fitted curve in either direction with a large enough effect, not every such curve was filed as active;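 also: carbachol stimulus at about its EC50 of 1 µM final; % is scaled to controls: 0 for no effect and ±100 for the full control effect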). The note with it: Jurkat NFAT-bla M1, carbachol, beta-lactamase ratio, 5 h; at 7.69 µM (top of the series) unless noted. Summed up: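 Jurkat cells with NFAT-driven β-lactamase reporter and co-expressed M1 receptor, stimulated with carbachol (final 1 uM, ~EC50), compound titration, 5 h at 37 °C. CCF4 loaded 1 h at RT; 460/530 nm ratio gave %activity and AC50.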

Assay [11] concerns the target Glucocorticoid receptor (Homo sapiens) (UniProt P04150). Nature of the assay: GR-EFC Redistribution (AID 451; calls by dose curve; also: potency is read from the fitted curve at half-maximal effect). The following applies: CHO-K1 GR-EFC translocation, beta-gal luminescence, 2 h. An outline of the steps: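 CHO-K1 cells expressing nuclear EA and GR-ED fragments of b-gal; compounds titrated up to 46 uM final, 2 h at 37 C. GR nuclear translocation read as complemented b-gal luminescence after 1 h RT detection.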

The target of assay [12] is Mitogen-activated protein kinase 10 (Mus musculus) (UniProt Q61831). Nature of the assay: JNK3 AlphaScreen Assay (AID 530; active = well fitted curve in either direction with a large enough effect, not every such curve was filed as active;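 also: kinase came from lysate of stimulated human HepG2 cells; signal reports phosphorylation of biotinylated GST-cJun 1-79 at Ser73 with 10 µM ATP; % is scaled to controls: 0 for no effect and ±100 for the full control effect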). Summed up:
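HepG2 lysate (IL-1b/TNFa pre-activated) + biotin-GST-cJun 1-79 + anti-pSer73 cJun; cpd titration, 15 min RT; ATP 10 uM start; Tris pH 7.6, MgCl2, DTT, vanadate; beads in EDTA buffer; AlphaScreen.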
In general terms: In Alpha technology, singlet oxygen from a donor bead excites a nearby acceptor bead.

Assay [13] has as its target 3',5'-cyclic-AMP phosphodiesterase 4B (Homo sapiens) (UniProt Q07343). Nature of the assay: qHTS Assay for Inhibitors of PDE-IV (AID 607; active = well fitted activation curve with a large enough effect in the main read-out, with a control signal flat, not every such curve was filed as active; also: % of control where 0% means no effect). An outline of the steps:
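HEK293 ACTOne cells with CNG channel (1000/well), endogenous PDE4; membrane potential dye, compounds up to 22.9 uM final. Fluorescence Ex 535/Em 590; RO 20-1724 (100 uM final) as reference.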

The target in assay [14] is Guanine nucleotide-binding protein G(i) subunit alpha-1 (Homo sapiens) (UniProt P63096). In words: qHTS Assay for Inhibitors of RGS12 GoLoco Motif Activity (Green Fluorophore) (AID 879). Also: potency is read from the fitted curve at half-maximal effect. An outline of the steps: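 A drop in FITC polarization marked displacement of the FITC-tagged RGS12 GoLoco peptide (10 nM) from Gαi1 (50 nM). Compounds were incubated 10 min at room temperature in Tris pH 7.5 buffer containing 150 mM NaCl, 0.1 mM GDP and 0.05% NP40; unlabeled peptide titration served as control.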

Assay [15] can be described thus: qHTS Assay for Identification of Small Molecule Antagonists for Thrombopoietin (TPO) Signaling Pathway (AID 918). Also: potency is read from the fitted curve at half-maximal effect; nearly all actives have a fitted effect of over 60% in size. The note with it: TPO-dependent cell signaling reporter, antagonist mode. An outline of the steps: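 Antagonist mode at EC50 TPO (26 pM) in IL-3-free medium; murine Ba/F3 cells with human TPO receptor and GPIIb-promoter luciferase, 24 hrs at 37 C before luminescent detection.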

In assay [16] the target is Pyruvate kinase (Leishmania mexicana) (UniProt Q27686). In words: qHTS Validation Assay for Inhibitors of Leishmania Mexicana Pyruvate Kinase (AID 945).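 Also: 0% = DMSO only neutral control wells.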 Summed up:
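Mutant LmPYK (E451W), 0.2 nM, plus 0.5 mM PEP and 0.1 mM ADP in 50 mM imidazole pH 7.2 containing 0.01% Tween 20 and 0.05% BSA. Incubated 1 h at room temperature; luminescence via PKLight, normalized to DMSO.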

For assay [17], the target named is Pyruvate kinase PKM (Homo sapiens) (UniProt P14618). Nature of the assay: qHTS Assay for Activators of Human Muscle Pyruvate Kinase (AID 954; active = well fitted curve in the direction sought with a large enough effect, not every such curve was filed as active;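 also: 0% = uninhibited enzyme and -100% = no enzyme or full thiadiazolimine inhibition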). An outline of the steps: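 Compound pinned into substrate mix (0.5 mM PEP, 0.1 mM ADP), then 0.1 nM PKM2 added; 1 h, RT. Stop/detection luciferase reagent added, luminescence read. Normalized to no-inhibition and no-enzyme or reference-inhibitor controls.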

The target in assay [18] is Alpha-galactosidase A (Homo sapiens) (UniProt P06280). Nature of the assay: Counterscreen for Glucocerebrosidase Inhibitors: qHTS Assay for Human alpha-Galactosidase at pH 4.5 (AID 992). Also: 0% is about no effect. An outline of the steps: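 Steps: enzyme (2 nM final), then compound across 0.7 nM to 77 uM, then 80 uM fluorogenic galactopyranoside substrate; incubate 20 min at room temperature; quench at pH 10; measure fluorescence at 365/440 nm.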

The target of assay [19] is alpha-glucosidase (Oryza sativa, rice) (UniProt Q653V4). In words: Counterscreen for Glucocerebrosidase Inhibitors: qHTS Assay for Rice alpha-Glucosidase at pH 5.0 (AID 997).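 Also: 0% = full activity with enzyme and -100% = basal without enzyme.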 An outline of the steps: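 Endpoint fluorogenic assay at pH 5.0: compounds (0.7 nM to 77 uM) titrated against 4 nM rice enzyme and 400 uM 4-MU-alpha-glucoside for 20 min at room temperature; NaOH/glycine stop, read ex 365/em 440 nm, Hill-fitted AC50.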
On the technique in general: The purpose of a counterscreen is to sort out artefacts and off-target activity.

The target of assay [20] is Cytochrome P450 2C9 (Homo sapiens) (UniProt P11712). In words: qHTS Assay for Inhibitors and Substrates of Cytochrome P450 2C9 (AID 883). Also: % is scaled to controls: 0 for no effect and ±100 for the full control effect; nearly all actives have a fitted effect of over 60% in size. An outline of the steps: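 Signal: luciferase luminescence reporting luciferin produced by CYP2C9. Conditions: 10nM enzyme, Luciferin-H 100uM at KM, 25mM KPO4, 37C, 60 min NADPH-driven reaction. Reference: 57uM sulphaphenazole as 100% inhibition.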

Chain of Cytochrome P450 3A4 (Homo sapiens) (P08684 whole entry, looked up): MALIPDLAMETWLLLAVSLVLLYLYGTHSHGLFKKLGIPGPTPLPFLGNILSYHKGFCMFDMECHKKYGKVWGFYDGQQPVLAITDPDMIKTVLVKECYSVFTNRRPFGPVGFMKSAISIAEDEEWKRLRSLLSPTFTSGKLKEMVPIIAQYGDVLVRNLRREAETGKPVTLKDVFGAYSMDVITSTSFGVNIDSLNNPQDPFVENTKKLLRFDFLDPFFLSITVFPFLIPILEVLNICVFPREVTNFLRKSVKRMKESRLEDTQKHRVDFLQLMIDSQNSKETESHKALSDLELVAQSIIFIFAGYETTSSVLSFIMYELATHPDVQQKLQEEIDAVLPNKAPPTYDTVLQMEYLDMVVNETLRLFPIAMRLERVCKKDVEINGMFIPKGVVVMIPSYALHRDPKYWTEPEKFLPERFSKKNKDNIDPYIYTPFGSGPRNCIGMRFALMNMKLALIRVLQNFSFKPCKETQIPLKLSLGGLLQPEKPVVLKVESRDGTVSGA
Chain of Rap guanine nucleotide exchange factor 4 (Homo sapiens) (Q8WZA2 whole entry, looked up): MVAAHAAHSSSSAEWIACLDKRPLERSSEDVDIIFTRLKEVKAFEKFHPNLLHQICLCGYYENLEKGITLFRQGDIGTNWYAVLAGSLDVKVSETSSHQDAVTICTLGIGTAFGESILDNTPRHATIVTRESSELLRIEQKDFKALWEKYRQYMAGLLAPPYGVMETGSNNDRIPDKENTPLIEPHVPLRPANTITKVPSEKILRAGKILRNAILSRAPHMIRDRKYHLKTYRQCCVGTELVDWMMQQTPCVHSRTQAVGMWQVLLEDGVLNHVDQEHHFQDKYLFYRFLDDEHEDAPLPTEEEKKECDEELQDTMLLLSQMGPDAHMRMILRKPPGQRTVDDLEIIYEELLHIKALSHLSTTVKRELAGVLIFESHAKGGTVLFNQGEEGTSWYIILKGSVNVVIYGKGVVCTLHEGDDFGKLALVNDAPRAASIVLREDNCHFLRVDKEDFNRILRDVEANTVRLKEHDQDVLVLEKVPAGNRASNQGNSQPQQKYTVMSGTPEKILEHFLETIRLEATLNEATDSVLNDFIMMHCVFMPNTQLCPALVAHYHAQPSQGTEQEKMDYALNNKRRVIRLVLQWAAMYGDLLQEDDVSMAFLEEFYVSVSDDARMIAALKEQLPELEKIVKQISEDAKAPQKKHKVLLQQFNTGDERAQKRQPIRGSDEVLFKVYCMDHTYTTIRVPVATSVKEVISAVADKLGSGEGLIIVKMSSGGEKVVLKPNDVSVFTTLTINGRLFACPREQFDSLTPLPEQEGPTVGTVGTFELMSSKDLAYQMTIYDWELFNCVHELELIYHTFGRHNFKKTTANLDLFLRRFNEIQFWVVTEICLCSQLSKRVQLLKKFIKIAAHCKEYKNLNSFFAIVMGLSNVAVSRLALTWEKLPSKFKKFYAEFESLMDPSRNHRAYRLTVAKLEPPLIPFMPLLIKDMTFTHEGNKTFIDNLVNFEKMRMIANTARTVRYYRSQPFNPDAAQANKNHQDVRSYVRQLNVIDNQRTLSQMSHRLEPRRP
Chain of Rap guanine nucleotide exchange factor 3 (Homo sapiens) (O95398 whole entry, looked up): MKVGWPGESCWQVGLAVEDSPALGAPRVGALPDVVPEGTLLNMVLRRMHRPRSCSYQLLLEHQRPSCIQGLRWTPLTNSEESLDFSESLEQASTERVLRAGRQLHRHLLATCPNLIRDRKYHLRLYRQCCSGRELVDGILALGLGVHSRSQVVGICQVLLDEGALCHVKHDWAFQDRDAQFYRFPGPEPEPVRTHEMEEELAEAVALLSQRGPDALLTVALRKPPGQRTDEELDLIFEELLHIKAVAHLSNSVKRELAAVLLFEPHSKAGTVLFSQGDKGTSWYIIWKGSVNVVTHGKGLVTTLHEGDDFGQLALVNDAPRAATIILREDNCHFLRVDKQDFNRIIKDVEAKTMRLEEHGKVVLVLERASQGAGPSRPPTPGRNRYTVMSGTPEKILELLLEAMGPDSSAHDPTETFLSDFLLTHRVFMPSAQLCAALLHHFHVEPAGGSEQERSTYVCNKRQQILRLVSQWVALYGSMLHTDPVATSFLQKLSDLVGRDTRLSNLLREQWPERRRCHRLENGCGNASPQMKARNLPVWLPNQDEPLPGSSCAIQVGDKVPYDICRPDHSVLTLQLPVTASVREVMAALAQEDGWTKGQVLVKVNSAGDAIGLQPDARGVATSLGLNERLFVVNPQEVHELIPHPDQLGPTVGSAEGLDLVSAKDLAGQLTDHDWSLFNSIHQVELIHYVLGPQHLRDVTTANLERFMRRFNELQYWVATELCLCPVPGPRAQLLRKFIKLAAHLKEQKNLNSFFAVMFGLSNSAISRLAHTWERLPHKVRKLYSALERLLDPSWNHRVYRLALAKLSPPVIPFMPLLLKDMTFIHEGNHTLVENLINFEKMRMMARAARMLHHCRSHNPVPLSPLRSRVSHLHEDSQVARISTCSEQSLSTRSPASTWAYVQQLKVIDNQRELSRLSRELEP
Chain of Pyruvate kinase (Leishmania mexicana) (Q27686 2-499 E452W): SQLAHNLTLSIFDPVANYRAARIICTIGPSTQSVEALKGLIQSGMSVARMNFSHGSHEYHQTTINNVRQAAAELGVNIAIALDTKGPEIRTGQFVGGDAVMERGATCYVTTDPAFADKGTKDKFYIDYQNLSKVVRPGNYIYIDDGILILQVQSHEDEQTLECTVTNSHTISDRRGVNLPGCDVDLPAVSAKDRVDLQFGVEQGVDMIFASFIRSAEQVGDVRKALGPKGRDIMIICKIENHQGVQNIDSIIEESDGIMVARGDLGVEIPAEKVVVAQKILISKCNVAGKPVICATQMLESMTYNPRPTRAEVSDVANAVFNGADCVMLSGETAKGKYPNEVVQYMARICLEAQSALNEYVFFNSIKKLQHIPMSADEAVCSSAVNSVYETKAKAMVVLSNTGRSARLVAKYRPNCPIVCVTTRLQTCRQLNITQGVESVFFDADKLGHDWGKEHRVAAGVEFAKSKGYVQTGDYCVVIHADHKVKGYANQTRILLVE
Chain of Pyruvate kinase PKM (Homo sapiens) (P14618 whole entry, looked up): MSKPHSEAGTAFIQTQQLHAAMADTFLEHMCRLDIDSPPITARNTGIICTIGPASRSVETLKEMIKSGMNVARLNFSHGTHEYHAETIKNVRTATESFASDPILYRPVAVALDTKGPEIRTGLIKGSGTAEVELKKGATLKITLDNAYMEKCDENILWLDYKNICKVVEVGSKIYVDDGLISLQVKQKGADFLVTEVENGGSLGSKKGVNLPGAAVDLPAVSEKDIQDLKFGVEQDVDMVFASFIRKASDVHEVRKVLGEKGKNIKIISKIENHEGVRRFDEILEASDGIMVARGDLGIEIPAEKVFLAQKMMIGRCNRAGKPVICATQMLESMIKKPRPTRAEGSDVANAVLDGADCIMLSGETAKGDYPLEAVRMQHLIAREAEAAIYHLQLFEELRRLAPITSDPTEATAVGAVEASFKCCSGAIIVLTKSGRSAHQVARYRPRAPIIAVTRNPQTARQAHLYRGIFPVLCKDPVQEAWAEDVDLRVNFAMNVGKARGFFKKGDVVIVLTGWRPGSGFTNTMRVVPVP
Chain of Cytochrome P450 1A2 (Homo sapiens) (P05177 whole entry, looked up): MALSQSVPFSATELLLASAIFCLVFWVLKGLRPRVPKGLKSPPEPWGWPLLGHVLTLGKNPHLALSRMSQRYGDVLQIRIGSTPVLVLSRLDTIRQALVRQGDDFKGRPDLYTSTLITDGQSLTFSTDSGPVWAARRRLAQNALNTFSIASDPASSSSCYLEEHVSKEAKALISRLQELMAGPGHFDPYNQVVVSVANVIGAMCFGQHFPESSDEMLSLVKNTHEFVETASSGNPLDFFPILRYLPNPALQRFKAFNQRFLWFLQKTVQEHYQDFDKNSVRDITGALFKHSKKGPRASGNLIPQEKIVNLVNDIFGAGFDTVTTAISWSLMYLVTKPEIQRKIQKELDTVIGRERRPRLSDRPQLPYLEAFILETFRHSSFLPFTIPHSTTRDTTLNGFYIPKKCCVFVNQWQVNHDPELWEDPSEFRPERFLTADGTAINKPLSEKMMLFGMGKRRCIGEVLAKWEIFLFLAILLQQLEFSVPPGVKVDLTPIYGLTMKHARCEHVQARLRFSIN
Chain of Tumor susceptibility gene 101 protein (Homo sapiens) (Q99816 whole entry, looked up, the tested form may be a part): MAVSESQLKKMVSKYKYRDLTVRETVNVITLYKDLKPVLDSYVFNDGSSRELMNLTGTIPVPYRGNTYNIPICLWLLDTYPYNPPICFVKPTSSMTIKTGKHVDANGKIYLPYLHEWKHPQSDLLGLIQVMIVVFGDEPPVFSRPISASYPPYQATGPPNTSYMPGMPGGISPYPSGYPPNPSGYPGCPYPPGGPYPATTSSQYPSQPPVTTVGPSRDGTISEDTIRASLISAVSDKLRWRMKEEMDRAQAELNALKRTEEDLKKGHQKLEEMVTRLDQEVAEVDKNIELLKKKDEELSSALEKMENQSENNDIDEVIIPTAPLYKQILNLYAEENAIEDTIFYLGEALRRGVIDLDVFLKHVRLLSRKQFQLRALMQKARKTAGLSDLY
Chain of Alpha-galactosidase A (Homo sapiens) (P06280 whole entry, looked up): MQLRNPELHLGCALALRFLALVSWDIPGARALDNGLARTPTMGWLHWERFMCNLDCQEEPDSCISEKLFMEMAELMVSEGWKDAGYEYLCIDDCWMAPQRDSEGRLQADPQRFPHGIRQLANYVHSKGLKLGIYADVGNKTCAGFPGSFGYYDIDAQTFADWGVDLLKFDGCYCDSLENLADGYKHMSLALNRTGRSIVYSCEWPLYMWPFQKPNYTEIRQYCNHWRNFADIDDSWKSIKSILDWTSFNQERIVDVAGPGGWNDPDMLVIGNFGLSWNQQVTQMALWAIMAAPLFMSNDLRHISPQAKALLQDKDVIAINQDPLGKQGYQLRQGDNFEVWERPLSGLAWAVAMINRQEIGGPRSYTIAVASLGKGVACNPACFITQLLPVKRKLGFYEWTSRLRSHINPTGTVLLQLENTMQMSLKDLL

As for `Cn1c(N)c(C(=O)COC(=O)c2cc(-c3ccco3)nc3ccccc23)c(=O)n(C)c1=O`, the Potency was 25.1 µM (active) in assay [1] and 47.8 µM (active) in assay [3]. Further, the call in assay [2] was inactive. The Potency result in assay [4], in assay [5] and in assay [6] was “inactive” throughout.

As for `CCN1CCc2c(sc(NC(=O)Nc3ccc(Cl)c(Cl)c3)c2C(N)=O)C1`, the Potency result in assay [3] was “inactive”. Further, the Potency is 84.9 µM (active) in [4], 100 µM (active) in assay [5] and 112 µM (active) in assay [6].

For `COc1ccc(C(=O)Nc2nc(-c3ccc(OC)cc3)c(-c3ccc([N+](=O)[O-])cc3)s2)cc1`, the Potency entry in [3], in assay [4] and in assay [5] was “inactive” in each case. Further, the Potency in assay [6] is 63.1 µM (active).

For `O=C(NC1CCCC1)c1cccc2c1C(=O)c1ccc(N3CCCCC3)cc1S2(=O)=O`, the Potency entry in assay [3], in [4], in [5] and in assay [6] was “inactive” in each case.

Consider `CN1C(=O)c2cccc3c(N)ccc(c23)C1=O`, for which the Potency in [7] was 5.8 µM (active); in assay [6], 10 µM (active). Besides, the Potency result in assay [3], in assay [4] and in [5] was “inactive” in each case.

For the molecule `CC(=O)[C@@]1(O)Cc2c(O)c3c(c(O)c2[C@H](O[C@H]2C[C@H](N)[C@H](O)[C@H](C)O2)C1)C(=O)c1ccccc1C3=O`, the activity change, negative = inhibition in assay [8] was -110% [at 38 µM] (active); in [10], -116% [at 38 µM] (active); in assay [5], 128% [at 30.8 µM]. The Potency in assay [9] is 20 µM (active); in assay [11] it was above 46 µM; in assay [14], 0.02 µM (active); in assay [15] it was 0.0251 µM (active); in assay [6], 12.6 µM (active). Further, the Potency result in assay [12], in assay [13], in [3] and in assay [4] was “inactive” each time. Moreover, the molecule was called inactive in assay [16], in assay [17], in assay [18] and in assay [19].

For the molecule `Cc1ccc(S(=O)(=O)/N=C2\C=C(NS(=O)(=O)c3ccccc3)C(=O)c3ccccc32)cc1`, the Potency is 26.9 µM (active) in [3] and 16.9 µM (active) in assay [4]. Besides, the Potency result in assay [5] and in assay [6] was “inactive” in each case.

As to `COc1cccc(/C(O)=C/c2nc3ccc(C(=O)NCCc4cccc(C)c4)cc3[nH]c2=O)c1`, the Potency entry in assay [3], in assay [4], in assay [5] and in [6] was “inactive” in each case.

Consider `COC(=O)c1sc(S(=O)(=O)N2CCCCC2C)c(C(=O)OC)c1C` (stereo unspecified), for which the Potency result in assay [3], in assay [5] and in [6] was “inactive” in each case. The Potency in assay [4] was 53.6 µM (active).

On to `CC1CC1c1ccc(/C=C(\C#N)C(=O)Nc2cc(Cl)ccc2Cl)o1` (stereo unspecified), for which the Potency result in [3], in assay [4], in assay [5] and in assay [6] was “inactive” throughout.

As to `COc1ccccc1N1CCN(C(=O)c2ccc(S(=O)(=O)N3CCCC3)cc2)CC1`, the Potency entry in assay [3], in assay [4], in assay [5] and in assay [6] was “inactive” throughout.

Turning to `COc1cccc(Nc2ncc3nc(-c4ccc(F)cc4)c(=O)n(CCC#N)c3n2)c1`, in assay [20], the Potency entry is “inactive”. In addition, in [1], the Potency was 3.16 µM (active).
